Results on nine compounds are retold here after PubChem BioAssay (EPA / NIEHS).

Records with an inconclusive call do not appear. The source made the active and inactive calls. How the source made its calls, unless noted: active means hit-call score of the fitted dose curve at least 0.9, where 1 is the maximum; inconclusive means response in the unintended direction; inactive means score below 0.9.

Test [1] is described as follows: VALA_TUBHUV_Agonist_CellCount: Viability Assessment in the VALA Sciences human Umbilical Vein Endothelial Tubule Formation (TUBHUV) Agonism Assay (AID 2284309). Summed up: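 Viability endpoint by fluorescent imaging of fixed nuclear/CD31-stained HUVEC–HDF co-cultures. Readout is cell count, fitted upward against 0.1% DMSO. Compound exposure was 72 h in 10 ng/ml VEGF, after 3-day co-culture priming.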

A short description of test [2]: VALA_TUBHUV_Antagonist_CellCount: Viability Assessment in the VALA Sciences human Umbilical Vein Endothelial Tubule Formation (TUBHUV) Antagonism Assay (AID 2284310). Summed up: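 Read-out is imaged cell count after nuclear and CD31 staining, fitted against 0.1% DMSO vehicle. Compounds were added for 3 days, in 10 ng/ml VEGF assay medium, to HUVEC–HDF co-cultures pre-grown 3 days.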

Test [3] in a line: IUF_NPC4_neurite_length_120hr: Leibniz Research Institute for Environmental Medicine (IUF) 120-hour Neuronal Morphology Assay for Neurite Length (NPC4) (AID 2284302; active means hit-call score of the fitted dose curve at least 0.9, where 1 is the maximum; inactive means score below 0.9). The method, then:
IUF_NPC2-5 is a cell-based, multiplexed assay that uses hNPC, a human primary neural progenitor cells, with measurements taken at 72 or 120 hours after chemical dosing in a 96-well plate. Human neural progenitor cells (hNPC) are generated from human fetal brain cortex at gestational week (GW) 16-19. In the neural progenitor cell migration and differentiation assay (NPC2-5), hNPCs grown as spheres are plated on an extracellular matrix and migrate and differentiate out of the sphere core. The processes radial glia migration, neuronal and oligodendrocyte migration as well as neuronal differentiation, neuronal morphology and oligodendrocyte differentiation are studied using automated phase contrast imaging and automated fluorescence imaging in combination with high content image analysis. In parallel, the cell viability is assessed using an alamar blue viability assay and the cytotoxicity using a lactate dehydrogenase dependent membrane integrity assay.IUF_NPC4_neurite_length_120hr is one of 12 assay components measured from the IUF_NPC2-5 assay. The neurite length at 120 hr is the mean length in um of all neurons (see IUF_NPC3_neuronal_differentiation_120hr) that are identified by the skeletonization algorithm in Omnisphero.Data from the IUF_NPC4_neurite_length_120hr component was analyzed at the endpoint IUF_NPC4_neurite_length_120hr in the positive analysis fitting direction relative to DMSO as the negative control and baseline of activity. […]
Culture protocol: After the cell expansion period the cells are cultured for up to four weeks in which they are passaged every week as described in 3.6. […] Therefore, half of the test condition solution (e.g. solvent control or compound dilution) is replaced by freshly prepared test condition solution.Test Method: Migration distance and cytotoxicity is determined after 72 hours based on brightfield images of each well. […] The plates are scanned using an automated high content imaging device and all nuclei and their positions are determined automatically based on their intensity and size. […]

Test [4] is described as follows: IUF_NPC2-5_cytotoxicity_72hr: Cytotoxicity Assessment at 72 hours in the Leibniz Research Institute for Environmental Medicine (IUF) Neural Progenitor Cell Migration and Differentiation Assay for Cytotoxicity (NPC2-5) (AID 2284306).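 Further: LDH release into supernatant measured by resorufin fluorescence marking membrane damage.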 The gist of the method: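 Membrane-integrity cytotoxicity at 72 h, read as LDH-driven resorufin fluorescence in supernatant. hNPC spheres from fetal cortex differentiate on coated plates in N2 medium, 37C, 5% CO2; seven serial compound concentrations plus solvent control (DMSO ≤0.1%).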

Test [5] can be described thus: IUF_NPC2-5_cytotoxicity_120hr: Cytotoxicity Assessment at 120 hours in the Leibniz Research Institute for Environmental Medicine (IUF) Neural Progenitor Cell Migration and Differentiation Assay (NPC2-5) (AID 2284307). The gist of the method: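 Membrane-integrity loss is quantified by LDH in supernatant after five days of exposure of migrating, differentiating human fetal NPC spheres; seven serially diluted concentrations are tested with DMSO kept at or below 0.1%.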

Test [6] is described as follows: IUF_NPC2-5_cell_number_120hr: Cell Number Assessment at 120 hours in the Leibniz Research Institute for Environmental Medicine (IUF) Neural Progenitor Cell Migration and Differentiation Assay (NPC2-5) (AID 2284308; active means hit-call score of the fitted dose curve at least 0.9, where 1 is the maximum; inactive means score below 0.9;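 further: count of Hoechst-stained nuclei in migration zone around plated human neural progenitor spheres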). The gist of the method:
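Seven-point serial dilutions plus solvent control were applied to plated 0.3 mm hNPC spheres at differentiation start, with medium half-replaced at day 3. Nuclei positive for Hoechst in the migration zone were enumerated at 120 h.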

A short description of test [7]: IUF_NPC2-5_viability_120hr: Viability Assessment at 120 hours in the Leibniz Research Institute for Environmental Medicine (IUF) Neural Progenitor Cell Migration and Differentiation Assay (NPC2-5) (AID 2284312; active means hit-call score of the fitted dose curve at least 0.9, where 1 is the maximum; inactive means score below 0.9). The gist of the method:
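Alamar blue resorufin fluorescence read after 5 days of differentiation, with compound present from day 0 and replenished at day 3. Primary hNPC spheres on laminin-coated plates, 37C; seven concentrations plus solvent control, fitted against DMSO.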

Test [8] is described as follows: VALA_TUBIPS_Agonist_TubuleLength: VALA Sciences human iPS-derived Endothelial Tubule Formation (TUBIPS) Agonism Assay (AID 2284311). Summed up: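 Agonist-mode readout is the gain in imaged tubule length versus DMSO baseline. It was measured by fluorescence high-content imaging 72 h after dosing human iPSC-derived endothelial cells.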
A short description of test [9]: IUF_NPC5_oligodendrocyte_differentiation_120hr: Leibniz Research Institute for Environmental Medicine (IUF) 120-hour Oligodendrocyte Differentiation Assay (NPC5) (AID 2284304).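 Further: share of O4-positive cells among Hoechst nuclei found by CNN image analysis.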 Summed up:
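After plating on poly-D-lysine/laminin, fetal-derived hNPC spheres differentiated for 120 h at 37C in compound-containing N2 medium, refreshed by half on day 3. O4 immunostaining over Hoechst nuclei in the migration zone gave oligodendrocyte percentage relative to DMSO.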

Test [10] can be described thus: IUF_NPC4_neurite_area_120hr: Leibniz Research Institute for Environmental Medicine (IUF) 120-hour Neuronal Morphology Assay for Neurite Area (NPC4) (AID 2284305). Summed up:
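Neurite area (pixels, nuclei excluded) of TUBB3-positive neurons from hNPC spheres differentiating 5 days under continuous exposure at 37 C, 5% CO2. High-content imaging; loss of signal versus DMSO control across 7 concentrations.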

In the case of `Oc1ccc2ccccc2c1N=Nc1ccccc1`, in [1], the outcome was inactive.

As a reminder, the AC50 is the concentration at which the activity in the assay is half-maximal. As for `Cc1cc(NC(=O)C(=O)O)cc(C)c1Oc1ccc(O)c2c1CCC2`, the AC50 in test [1] is 91.7 µM (active); in test [2], 81.2 µM (active).

`CC(=O)Oc1ccccc1C(=O)O`: the compound was classed as inactive in [3], in test [4], in [5], in test [6] and in test [7].

As for `CCCCC(CC)COC(=O)CC(C(=O)OCC(CC)CCCC)S(=O)(=O)O` (stereo not given), in test [1], the AC50 is 7.22 µM (active). Also, the compound was called inactive in test [8].

For `CCCc1cc(=O)[nH]c(=S)[nH]1`, in test [1], the result was inactive.

`COC(=O)c1ccc(O)cc1`: the compound was classed as inactive in test [1] and in [2].

With `C[Si]1(C)O[Si](C)(C)O[Si](C)(C)O[Si](C)(C)O1`, the call in test [3], in [9], in [10], in test [4], in [5] and in test [6] was inactive. In addition, in test [7], the compound was classed as inactive.

`O=c1c(O)c(-c2ccc(O)c(O)c2)oc2cc(O)cc(O)c12`: the compound was classed as inactive in test [1].

Regarding `OC[C@@H](O)[C@@H](O)[C@H](O)[C@H](O)CO`, the outcome in test [3], in [9], in test [10], in [4], in test [5] and in test [6] was inactive. In addition, the compound was classed as inactive in [1], in test [8] and in test [7].
